In the supplement of paper PMC13380429:

Assays:
[1] = test system: Vero E6 infected with SARS-CoV-2; assay: morphology score (similarity to uninfected cells); higher = more like uninfected cells; settings: 24 h
[2] = test system: Vero E6 infected with SARS-CoV-2; assay: SARS-CoV-2 infection rate relative to infected DMSO; higher = more infection, active = 60 or less; settings: 24 h

Row | SMILES | morphology score [1] | SARS-CoV-2 infection rate [2]
1 | CCN(CC)C(=S)S [ditiocarb-sodium-trihydrate] (10 µM) | 0.761 | 11% (active)
2 | C[C@@]12CCc3occc3[C@H]1CC[C@@]13C[C@@H](CC[C@H]12)[C@@](O)(CO)C3 [cafestol] (10 µM) | -0.0842 | 112% (inactive)
3 | O=C(NNC(=O)c1ccc(CNS(=O)(=O)c2ccc(F)c(Cl)c2)cc1)c1ccccc1 (10 µM) | -0.0845 | 114% (inactive)
4 | CC(C)(C)OC(=O)c1ncn2c1[C@@H]1CCCN1C(=O)c1c(Br)cccc1-2 [bretazenil] (10 µM) | 0.108 | 101% (inactive)
5 | CC(=O)O[C@H]1CC[C@@]2(C)C(=CC[C@@H]3[C@@H]2CC[C@]2(C)C(c4cccnc4)=CC[C@@H]32)C1 [abiraterone-acetate] (10 µM) | -0.0503 | 112% (inactive)
6 | N#CC1(c2ccc(NC(=O)c3cccnc3NCc3ccncc3)cc2)CCCC1 [apatinib] (10 µM) | 0.31 | 107% (inactive)
7 | Cc1cc(F)c(Nc2ncnc3cc(OCc4ccccc4)ccc23)cc1O (10 µM) | 0.0561 | 99% (inactive)
8 | Cc1cccc(/C=N/Nc2cc(N3CCOCC3)nc(OCCc3ccccn3)n2)c1 (10 µM) | -0.334 | 43.5% (active)
9 | Cc1ccc(CC2(O)CCN(CCOc3ccc(O)cc3)CC2)cc1 (10 µM) | -0.0871 | 111% (inactive)
10 | NC12CC3CC(CC(C3)C1)C2 [amantadine] (10 µM) | -0.265 | 110% (inactive)
11 | CCOC(=O)c1ccc(N(C)c2csc(-c3ccccc3)n2)cc1 [neuropathiazol] (10 µM) | -0.0531 | 110% (inactive)
12 | N#Cc1ccc(C(c2ccc(C#N)cc2)n2cncn2)cc1 [letrozole] (10 µM) | 0.138 | 102% (inactive)
13 | CC(CN1c2ccccc2Sc2ccccc21)N(C)C (stereo not drawn) [promethazine] (10 µM) | 0.528 | 67.5% (inactive)
14 | NCCc1c[nH]cn1 [histamine] (10 µM) | -0.112 | 114% (inactive)
15 | CN(C)CCC=C1c2ccccc2CCc2ccccc21 [amitriptyline] (10 µM) | 0.0472 | 100% (inactive)
16 | O=C(Nc1cccc2c(=O)cc(-c3nnn[nH]3)oc12)c1ccc(OCCCCc2ccccc2)cc1 [pranlukast] (10 µM) | 0.0454 | 111% (inactive)
17 | C#C[C@]1(O)C=C[C@H]2[C@@H]3CCC4=CC(=O)CC[C@@H]4[C@H]3CC[C@@]21CC [gestodene] (10 µM) | 0.149 | 107% (inactive)
18 | C[C@@H](NC(=O)[C@@H](N)Cc1ccc(O)cc1)C(=O)NCC(=O)N(C)[C@@H](Cc1ccccc1)C(=O)N[C@H](CO)CC[S+](C)[O-] (stereo partly drawn) (10 µM) | 0.111 | 112% (inactive)
19 | CC(C)[C@H]1CC[C@H](C(=O)N[C@H](Cc2ccccc2)C(=O)O)CC1 [nateglinide] (10 µM) | 0.0232 | 94.5% (inactive)
20 | N#CC(c1ccc(Cl)cc1)c1c(Cl)cc(-n2ncc(=O)[nH]c2=O)cc1Cl (stereo not drawn) [diclazuril] (10 µM) | 0.16 | 93% (inactive)
21 | COc1cc2c3cc1Oc1cc(ccc1O)C[C@@H]1c4c(cc(OC)c(O)c4Oc4ccc(cc4)C[C@@H]3N(C)CC2)CC[N+]1(C)C [tubocurarine] (10 µM) | -0.0274 | 110% (inactive)
22 | CCCCOC(=O)c1ccc(N)cc1 [butamben] (10 µM) | 0.102 | 108% (inactive)

Row | SMILES | morphology score [1] | SARS-CoV-2 infection rate [2]
23 | CC(C)Cc1ccc(C(C)C(=O)NO)cc1 (stereo not drawn) [ibuproxam] (10 µM) | 0.234 | 93.5% (inactive)
24 | C[C@]12CC[C@H]3[C@@H](CCC4=CC(=O)CC[C@@H]43)[C@@H]1CC[C@@H]2O [Nandrolone] (10 µM) | 0.24 | 89.5% (inactive)
25 | CCC1(CC)C(=O)C=CNC1=O [pyrithyldione] (10 µM) | -0.0471 | 107% (inactive)
26 | OC[C@@H](O)[C@@H](O)[C@H](O)[C@@H](O)CO [sorbitol] (10 µM) | -0.0534 | 110% (inactive)
27 | [O-][n+]1cccc(CO)c1 [mepiroxol] (10 µM) | -0.0187 | 109% (inactive)
28 | C[C@H](NC[C@H](O)CP(=O)(O)Cc1ccccc1)c1ccc(Cl)c(Cl)c1 (10 µM) | 0.127 | 106% (inactive)
29 | Cc1cccc(C)c1NC(=O)CN1CCN(CCCC(c2ccc(F)cc2)c2ccc(F)cc2)CC1 [lidoflazine] (10 µM) | 0.34 | 76.5% (inactive)
30 | Cc1cc(C)c(NC(=O)N(Cc2ccc3c(c2)Cc2ccccc2-3)C2CCCCCC2)c(C)c1 (10 µM) | -0.179 | 106% (inactive)
31 | Cc1n[nH]c(C)c1Cc1sc2c(c1C(=O)N1C[C@H](O)CO1)c(=O)n(C)c(=O)n2CC(C)C (10 µM) | 0.0657 | 106% (inactive)
32 | CCCCCCCCCCCCCCCCNc1ccc(C(=O)O)cc1 [cetaben] (10 µM) | 0.21 | 91.5% (inactive)
33 | Cn1ccc2cc(NC(=O)Nc3cccnc3)ccc21 (10 µM) | -0.0432 | 117% (inactive)
34 | CC1(C)CC(Oc2ccc(-c3ccc(-c4cn[nH]c4)cc3O)nn2)CC(C)(C)N1 (10 µM) | -0.373 | 120% (inactive)
35 | Oc1ccc(Cl)c2c1CCC2 [chlorindanol] (10 µM) | 0.109 | 102% (inactive)
36 | O=C1CCC[C@@H]2[C@H]3CCC[N+]4([O-])CCC[C@@H](CN12)[C@@H]34 (stereo partly drawn) [oxymatrine] (10 µM) | -0.00407 | 100% (inactive)
37 | COc1ccc2c(NC(=O)Nc3cccc(C(F)(F)F)n3)ccnc2c1 (10 µM) | -0.049 | 101% (inactive)
38 | Cc1cc(Nc2cc(N3CCN(C)CC3)nc(Sc3ccc(NC(=O)C4CC4)cc3)n2)n[nH]1 [tozasertib] (10 µM) | 0.292 | 119% (inactive)
39 | Nc1ncc2c(n1)CC(c1ccco1)CC2=O (stereo not drawn) (10 µM) | 0.0161 | 99% (inactive)
40 | N=C1CCCN1Cc1[nH]c(=O)[nH]c(=O)c1Cl [tipiracil] (10 µM) | -0.0802 | 106% (inactive)
41 | COc1cc2c(NC3CCN(C)CC3)nc(N3CCCN(C)CC3)nc2cc1OCCCN(C)C (10 µM) | 0.124 | 116% (inactive)
42 | CC(C)(C)c1ccc(-c2nc3c(N4CCN(Cc5ccc6nccnc6c5)CC4)cccc3[nH]2)cc1 (0.833333 µM) | 0.0532 | 102% (inactive)
43 | Oc1ccc2ccccc2c1 [beta-naphthol] (10 µM) | -0.0489 | 111% (inactive)
44 | CC(=O)N1CCC[C@H]1C(=O)N[C@@H](Cc1cnc[nH]1)C(=O)N[C@@H](CO)C(=O)N[C@@H](CS)C(=O)N[C@@H](CC(N)=O)C(N)=O (10 µM) | 0.0957 | 93% (inactive)

Row | SMILES | morphology score [1] | SARS-CoV-2 infection rate [2]
45 | c1ccc(N2CCN(CCCOc3ccc4c(c3)OCO4)CC2)cc1 (10 µM) | 0.0822 | 101% (inactive)
46 | CCCCCCCCCCCCCCCCCC(=O)OC[C@@H](O)[C@H]1OC[C@H](O)[C@H]1O [sorbitan-monostearate] (10 µM) | 0.0535 | 97.5% (inactive)
47 | O=S(=O)(O)c1ccc(O)cc1 [4-phenolsulfonic-acid] (10 µM) | -0.0939 | 114% (inactive)
48 | CC(C)(C)c1ccc(S(=O)(=O)Nc2ccc(Cl)cc2C(=O)c2cc[n+]([O-])cc2)cc1 [vercirnon] (10 µM) | 0.0488 | 98.5% (inactive)
49 | CC(=O)N1CCC(NC(=O)c2ccc(F)cc2)CC1 (10 µM) | 0.0529 | 110% (inactive)
50 | C=CCc1cccc(/C=N/NC(=O)CN2CCN(Cc3ccccc3)CC2)c1O (0.833333 µM) | 0.152 | 100% (inactive)
51 | CC(=O)SCCC(=O)N1[C@H](C)CCC[C@@H]1C(=O)O [methiopril] (10 µM) | 0.0927 | 102% (inactive)
52 | O=C(Nc1cccc(C(F)(F)F)c1)Nc1cc(S(=O)(=O)NC2CC2)ccc1-c1ccsc1 (10 µM) | 0.196 | 102% (inactive)
53 | S=P(N1CC1)(N1CC1)N1CC1 [thiotepa] (10 µM) | 0.127 | 96% (inactive)
54 | COc1ccc(CNC(=O)Nc2ncc([N+](=O)[O-])s2)cc1 (10 µM) | -0.141 | 106% (inactive)
55 | Cc1ncc(-c2csc(N=C(N)N)n2)[nH]1 [zaltidine] (10 µM) | 0.0534 | 106% (inactive)
56 | C[C@H](c1ccc2ccc(OC3CCC(C(F)(F)F)CC3)c(C(F)(F)F)c2c1)N1C2CCC1CC(C(=O)O)C2 (stereo partly drawn) [autotaxin-modulator-1] (10 µM) | 0.317 | 91% (inactive)
57 | CC(CCc1ccccc1)NCC(O)c1ccc(O)c(C(N)=O)c1 (stereo not drawn) [labetalol] (10 µM) | -0.119 | 114% (inactive)
58 | OC[C@@H](O)[C@@H](O)CO [erythritol] (10 µM) | 0.135 | 87.5% (inactive)
59 | N=C(N)c1cc2ccc(OC(=O)c3cccs3)cc2s1 (10 µM) | 0.578 | 76% (inactive)
60 | COc1c(O[C@@H]2O[C@H](CO)[C@@H](O)[C@H](O)[C@H]2O)cc2c(c1OC)-c1ccc(SC)c(=O)cc1[C@@H](NC(C)=O)CC2 [thiocolchicoside] (10 µM) | -0.00288 | 114% (inactive)
61 | C[C@]12CCC(=O)C=C1C=C[C@@H]1[C@@H]2CC[C@@]2(C)[C@H]1CC[C@@]21CCC(=O)O1 [canrenone] (10 µM) | 0.219 | 94% (inactive)
62 | Cc1ccc(C[N+](C)(C)C)o1 [5-methylfurmethiodide] (10 µM) | -0.123 | 117% (inactive)
63 | CCCCN(CC)c1nc(C)nc2c1c(C)c(C)n2-c1c(C)cc(C)cc1C [antalarmin] (10 µM) | 0.193 | 93% (inactive)
64 | CC(=O)O[C@@H]1C[C@H]2C(C)(C)C(=O)C=C[C@]2(C)[C@H]2CC[C@@]3(C)[C@H](c4ccoc4)OC(=O)[C@H]4O[C@]43[C@@]21C [gedunin] (10 µM) | 0.145 | 106% (inactive)
